Experimental findings from PubChem BioAssay AID743287 (Broad Institute, 2014) are described below.

Several values for one entry are separate records, joined by “and”; a condition that tells them apart may be missing. Identical values can stand only once. In all, about 370,000 compounds went through this assay and about 2,300 (0.62%) were called active. Only a selection was taken, and actives are over-represented in it overall. A number with no mark means an inactive call.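 The calls were made as follows: active = lowest replicate activation of at least 40%, so every replicate reaches that level; inactive = the rest.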

A short description of the assay: primary screen for activators of insulin secretion dependent on glucose, INS-1E cells, GLuc reporter luminescence (AID 743287).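 Also: 0% = median of neutral control wells and 100% = median of IBMX positive control wells.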 The settings on record: INS-1E GLuc reporter insulin secretion, 2-3 h, at 16.6 µM, stronger effect = higher value.
`C[C@@H]1CN([C@H](C)CO)C(=O)c2cccc(NC(=O)CCCCCC(=O)Nc3ccccc3N)c2O[C@H]1CN(C)Cc1ccc(Oc2ccccc2)cc1`: the activation was -51.6%.

With `CO[C@H]1CN(C)C(=O)c2ccc(NC(=O)c3cc(C)on3)cc2OC[C@@H](C)NC[C@@H]1C`, the activation is 14.3%.

As to `CC(C)(C(=O)N1CCC1(C)C(=O)NS(=O)(=O)c1ccc(Br)cc1)c1ccccc1` (configuration not stated), the activation was 41.5% (active).

Regarding `C=CCN(CC=C)S(=O)(=O)c1ccc(C(=O)Nc2sc3c(c2C(N)=O)CCCCC3)cc1`, the activation is 47.2% (active).

Consider `Cc1ccc2[nH]c(=O)c(CN(C)S(=O)(=O)c3cccc4nonc34)cc2c1`, for which the activation is 6.21%.

For `COC(=O)N1Cc2ccnnc2CC1c1ccccc1Br` (configuration not stated), the activation was 5.66%.

As for `CC(C)C#Cc1ccc2c(c1)O[C@H](CN(C)CC1CCOCC1)[C@@H](C)CN([C@H](C)CO)S2(=O)=O`, the activation was -18.8%.

With `C[C@@H]1CN([C@@H](C)CO)C(=O)CCCn2cc(nn2)CO[C@@H]1CN(C)C(=O)C1CCCCC1`, the activation is 5.75%.

As for `O=C1[C@H](Cc2ccc(C(F)(F)F)cc2)CCn2nncc2COC[C@@H]2CCCCN12`, the activation is 1.36%.

As for `Cc1cc(NCc2cccnc2)no1`, the activation was -3.31%.

`COc1cccc(C#Cc2ccc3c(c2)[C@H]2[C@H](CCN2C(=O)CC2CC2)[C@H](CO)N3)c1`: the activation is 0.458%.

Consider `CCOc1ccc(/C=N/NC(=O)CSc2ccccn2)cc1O`, for which the activation is 47.7% (active).

Take `COc1cccc(-c2ccc(C#N)c(SCC(=O)NCCc3ccc(Cl)cc3)n2)c1`: the activation is 108% (active).

Consider `C[C@H]1CN([C@@H](C)CO)C(=O)Cc2cc(NC(=O)NC3CCCCC3)ccc2O[C@H]1CN(C)S(=O)(=O)c1ccccc1`, for which the activation is -7.37%.

On to `CO[C@@H]1CN(C)C(=O)c2ccc(NS(=O)(=O)c3ccc(Cl)cc3)cc2OC[C@@H](C)N(C)C[C@H]1C`, for which the activation is -6.5% and 12.1%.

As to `COc1ccc(S(=O)(=O)N2CCOCC2)cc1NC(=O)Cc1c(F)cccc1Cl`, the activation is -12.7%.

Consider `CC(C)NC(=O)N1CCCCN2[C@H](CO)[C@@H](c3ccc(Br)cc3)[C@H]2C1`, for which the activation was 1.31%.

For `Cc1nc(N2[C@H](CO)[C@H](c3ccccc3)[C@H]2CNCC2CCC2)sc1C`, the activation is 2.74%.

For the compound `CCOC(=O)C1(Cc2cccc(OC)c2)CCCN(C(=O)CCSC)C1` (configuration not stated), the activation was 51.6% (active).

In the case of `COc1ccc(-c2cnc3c(c2)C(=O)N([C@@H](C)CO)C[C@@H](C)[C@H](CN(C)C(=O)C2CCCCC2)O3)cc1`, the activation was -13.6%.

For `C[C@@H]1CN([C@H](C)CO)S(=O)(=O)c2ccc(-c3ccccc3)cc2O[C@@H]1CN(C)CC1CC1`, the activation is 10.8%.

For the compound `COc1ccc2c3c(n(C)c2c1)[C@H](CO)N(C(=O)NC(C)C)CC31CN(CC2CCCCC2)C1`, the activation was -8.45%.

For the compound `O=C1N[C@H](c2ccccc2)COCc2cn(nn2)CC[C@@H]1Cc1ccc(Cl)cc1`, the activation was 5.93%.

Consider `COc1ccc(CN(C)C[C@H]2Oc3ccc(NS(=O)(=O)c4c(C)noc4C)cc3CC(=O)N([C@H](C)CO)C[C@H]2C)cc1`, for which the activation is 6.22%.

With `Cn1ncc2c(N3CCCCC3)nc(NCCCO)nc21`, the activation was 60.1% (active).

As for `COc1ccc(CN(C)C[C@H]2Oc3c(NC(=O)c4cnccn4)cccc3C(=O)N([C@H](C)CO)C[C@@H]2C)cc1`, the activation is 3%.

`CC1(C(=O)NS(=O)(=O)c2ccccc2)CCN1C(=O)C1CCCCC1` (configuration not stated): the activation is 4.33%.

Take `C/C=C/c1ccc2c(c1)O[C@H](CN(C)C)[C@H](C)CN([C@H](C)CO)S2(=O)=O`: the activation is 14.9%.

Regarding `CCCSc1nc2[nH]ncc2c(=O)[nH]1`, the activation is 53.9% (active).

As for `CCc1cnc(N2[C@H](C#N)[C@H](c3ccccc3-c3ccccc3C)[C@H]2CO)s1`, the activation was -14.3%.

As to `CC(=O)Nc1cc(-c2ccccc2F)cn2c(-c3cccc(C(F)(F)F)c3)cnc12`, the activation was 2.99%.

`O=C(C1CCOCC1)N1CC(=O)N2[C@H](CO)[C@H](c3ccc(C#CC4CCCCC4)cc3)[C@H]2C1`: the activation was 6.98%.

`Cc1ccc(/C=N/NC(=O)COc2ccccc2-c2ccccc2)cc1`: the activation was 267% (active).

In the case of `NC(=O)COc1ccccc1C(=O)NC12CC3CC(CC(C3)C1)C2`, the activation was 17.8%.

On to `CN(C)C(=O)N1CCN(C(=O)[C@@H](Cc2ccccc2)NC(=O)[C@H]2O[C@@H](n3ccc(N)nc3=O)[C@H](O)[C@@H]2O)CC1`, for which the activation was 13.5%.

With `S=C(Cc1ccc(Cl)cc1)N1CCOCC1`, the activation was 9.43%.

Turning to `C[C@@H]1CN([C@@H](C)CO)S(=O)(=O)c2ccc(Br)cc2O[C@@H]1CN(C)C(=O)CN(C)C`, the activation is 21.4%.

Consider `Cc1ccccc1-c1ccc([C@H]2[C@H](CO)N3C(=O)CN(C(=O)c4cccnc4)C[C@@H]23)cc1`, for which the activation is 4.01%.

For the compound `C[C@@H]1CC=CC[C@H](c2ccc(F)cc2)NC(=O)[C@@H](Cc2ccccc2)N(C)C(=O)c2ccccc2O1` (mixture of isomers), the activation was -20.2%.

`CO[C@H]1CN(C)C(=O)c2ccc(NC(=O)C3CCCC3)cc2OC[C@H](C)N(C(=O)CC2CC2)C[C@@H]1C`: the activation was 8.95%.

For `CC1(C)OC(=O)C2=C(C[C@@H](C3CC3)O[C@H]2CCc2cccc(Cl)c2)O1`, the activation was -7.22%.

For the compound `CC(C)C#Cc1ccc2c(c1)O[C@@H](CN(C)CC1CCOCC1)[C@H](C)CN([C@H](C)CO)S2(=O)=O`, the activation was -9.43%.

Regarding `Cc1ccc(S(=O)(=O)N(C)C[C@@H]2Oc3c(NC(=O)C4CCCCC4)cccc3C(=O)N([C@H](C)CO)C[C@H]2C)cc1`, the activation was -9.86%.

For `CCOc1ccc(NC(=O)CSc2nc3ccccc3c(=O)n2Cc2cccs2)cc1`, the activation was 60.2%.

With `CCOC(=O)Cn1c(=O)n(Cc2ccc(OC)cc2)c(=O)c2cccnc21`, the activation is 46.4% (active).

For the compound `COc1ccccc1S(=O)(=O)N[C@@H]1C=C[C@H](CC(=O)NCc2cccc(F)c2)O[C@H]1CO`, the activation is 10.3%.

In the case of `O=C(C1CCCCC1)N1C[C@@H]2N[C@H](C1)C2c1ccc(-c2cccc(F)c2)cc1` (some centres not stated), the activation is 22.3% and -4.66%.

For the compound `COc1ccc(NC(=O)N(C)C[C@@H]2Oc3ccc(NC(=O)Nc4ccccc4)cc3CC(=O)N([C@H](C)CO)C[C@@H]2C)cc1`, the activation was -8.36%.

In the case of `CCOc1ccc(CCNC(=O)COC(=O)c2c(OC)cccc2OC)cc1OCC`, the activation is 19.6%.

As to `COC(=O)C1=C(C)NC(=S)NC1c1ccc(OCC(=O)N2CC(C)OC(C)C2)c(OC)c1` (configuration not stated), the activation was 8.95%.

Take `COc1ccccc1CNS(=O)(=O)c1cc(C(=O)NCc2ccccn2)c(Cl)cc1Cl`: the activation is 4.38%.

With `O=C(NCC[C@@H]1CC[C@H](NC(=O)C2CCCCC2)[C@@H](CO)O1)Nc1ccc(Cl)cc1`, the activation was -11.1%.

Turning to `C[C@@H]1CN([C@H](C)CO)C(=O)c2cccc(NC(=O)c3ccncc3)c2O[C@@H]1CN(C)S(=O)(=O)c1cn(C)cn1`, the activation is 8.83%.

For `O=C(COC(=O)c1ncc(Cl)c(Cl)c1Cl)NC1CCS(=O)(=O)C1` (configuration not stated), the activation is 53.1% (active).

Take `COc1ccc(NC(=O)N[C@H]2C=C[C@H](CC(=O)NCc3ccccn3)O[C@H]2CO)cc1`: the activation is 15.4%.

In the case of `COc1ccccc1-c1noc(CSc2nc(C)cc(=O)[nH]2)n1`, the activation is 5.85%.

For the compound `Cc1cc(C)c2oc(C(=O)Nc3ccc(S(=O)(=O)Nc4nccc(C)n4)cc3)cc(=O)c2c1`, the activation was 74.6% (active).

In the case of `CCC(=O)Nc1ccc2c(c1)C(=O)N(C)C[C@@H](OC)[C@H](C)CN(Cc1cccnc1)[C@@H](C)CO2`, the activation was -1.44%.

Consider `CCCNC(=O)N(C)C[C@H]1Oc2cc(C3=CCCCC3)ccc2S(=O)(=O)N([C@H](C)CO)C[C@H]1C`, for which the activation is -12.1%.

As to `CNC(=O)C[C@H]1CC[C@@H]2[C@H](COc3ccc(NC(=O)C(C)C)cc3C(=O)N2C)O1`, the activation is 4.65%.

For the compound `COCCNc1nc(N)c([N+](=O)[O-])c(N2CCCCCC2)n1`, the activation was 52.3% (active).

Turning to `CCCNC(=O)N1C[C@@H](O)COC[C@H]2O[C@H](CC(=O)N3CCC(Cc4ccccc4)CC3)CC[C@@H]21`, the activation is 2.87%.

For the compound `COc1ccc2c3c([nH]c2c1)[C@H](CO)N(Cc1nccs1)CC31CCN(Cc2ccncc2)CC1`, the activation is 3%.

Take `COc1ccccc1CN1[C@@H]2CNC[C@H]1C2c1ccc(-c2cccc(C#N)c2)cc1` (some centres not stated): the activation is 0.586% and -8.29%.

In the case of `CN1c2ccc(-c3cccc(F)c3)cc2[C@H]2[C@H](CCN2C(=O)C2CCCC2)[C@@H]1CO`, the activation is -41.3%.

Consider `Cc1noc(C)c1NC(=O)Nc1ccc2c(c1)C(=O)N([C@@H](C)CO)C[C@H](C)[C@@H](CN(C)C)O2`, for which the activation was 11.6%.

`C[C@@H]1CN([C@@H](C)CO)S(=O)(=O)c2ccc(-c3ccncc3)cc2O[C@@H]1CN(C)C(=O)C1CCC1`: the activation is 7.69%.

Consider `COc1cccc(-c2cnc3c(NC(C)=O)cc(-c4cccc(NC(C)=O)c4)cn23)c1`, for which the activation was -1.53%.

`COC(=O)C1=C(C)NC(=S)NC1c1ccc(OC)cc1` (configuration not stated): the activation was 140% (active).

For the compound `c1ccc(-c2ccccc2OCCN2CCCCC2)cc1`, the activation is 53.2% (active).

On to `CCc1nc2c(OCc3ccccc3)cccn2c1N(C)C(=O)c1ccco1`, for which the activation is 17.3%.

For `O=C(CCN1C(=O)C2C3C=CC(C3)C2C1=O)Nc1ccccc1F` (configuration not stated), the activation was 3.2%.
